High-throughput results deposited in PubChem BioAssay by National Center for Advancing Translational Sciences (NCATS).
Sampled rows, rich in hits. Any-hit rate of the full collection: about 21%.
Pf growth 96h: P. falciparum growth inhibition at 96 hours. P. falciparum luciferase reporter growth, 96 h. Potency, µM (highest dose often 28.7 µM), without a hit: top-dose activity change, negative = inhibition, usual class: inhibitors. 320,000 compounds, 6.9% hits. AID 504834; also: potency is read from the fitted curve at half-maximal effect; % is scaled to controls: 0 for no effect and ±100 for the full control effect
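Readout is luminescence from an integrated firefly luciferase in P. falciparum. Red cells, 2% hematocrit and 0.05% parasitemia final, were cultured with compound through two parasite generations (96 hours) at 37 C, 5% CO2.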
SARS PLpro yeast: blocks SARS-CoV papain-like protease in a yeast assay. S. cerevisiae expressing SARS-CoV PLpro, growth rescue. Potency, µM (series often up to 32.9 µM), without a hit: at the top dose activity, positive = growth rescue, hits mostly activators. 330,000 compounds, 0.19% hits; calls by dose curve; also: potency is read from the fitted curve at half-maximal effect; 0% is about no effect; nearly all actives have a fitted effect of over 55% in size
Pf growth 48h: P. falciparum growth inhibition at 48 hours (one generation) | P. falciparum luciferase growth in erythrocytes, 48 h | Potency, µM (doses to about 28.7 µM), inactives show top-dose activity change, negative = inhibition, hits mostly inhibitors | 310,000 compounds, 5.9% hits | AID 504832; also: potency is read from the fitted curve at half-maximal effect; % is scaled to controls: 0 for no effect and ±100 for the full control effect
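Read-out is firefly luciferase luminescence from an integrated reporter in P. falciparum, so falling signal marks reduced parasite growth. Infected erythrocytes were at 2% hematocrit and 0.1% parasitemia (final) in Albumax-supplemented RPMI 1640.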
NS1 function inh: inhibitors of influenza NS1 protein function | 270,000 compounds, 0.4% hits | Potency, µM (highest dose often 46.1 µM), without a hit: at the highest dose activity, positive = more growth; calls by dose curve; also: potency is read from the fitted curve at half-maximal effect; actives are rising curves; nearly all actives have a fitted effect of over 50% in size
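Read-out: OD600 growth recovery of NS1-expressing budding yeast. Cells grown overnight at 30C in -URA glucose medium, washed, resuspended and diluted 1:100 in 2% galactose assay medium, pH 6.0. Same strain lacking NS1 served as positive control.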
CHX counter: counter-screen for Shiga toxin inhibitors: cycloheximide protein synthesis inhibition | cell reporter, cycloheximide protein synthesis inhibition counterscreen | max response, % | 300,000 compounds, 12% hits; in the data active = max response mostly above about 13%, no sharp cut-off; inactive = mostly below about 14%; also: read at 38.3 µM for the half of the compounds with a filed dose; 0% is about no effect
Shiga toxin inh: inhibitors of Shiga toxin in Vero cells | Vero cells, Shiga toxin protein synthesis inhibition reporter | inhibition, % at 38.7 µM | 290,000 compounds, 9.2% hits; in the data active = inhibition mostly above about 28%, no sharp cut-off; inactive = mostly below about 43%; also: 0% is about no effect
Starred values were filed as active, the others as inactive; i = inactive; ? = inconclusive; . = no result given; [ ] = remark or other dose. Unless noted, calls follow the shape of the dose curve; as a rule, active = well fitted inhibition curve with a large enough effect; inconclusive = small, poorly fitted or top-dose-only effect, or another doubt; inactive = no such curve, though single readings can be large or run the other way.

SMILES | Pf growth 96h | SARS PLpro yeast | Pf growth 48h | NS1 function inh | CHX counter | Shiga toxin inh
COC(=O)c1ccc(-n2nnnc2SCC(=O)Nc2ccccc2F)cc1 | ? | 2% | 7% | -2% | -2 | -12
CCOc1ccc(CN2CCN(C(=O)Cc3ccccc3)CC2)cc1 | 6.6µM* | 5% | -1% | 11% | -2 | -3
COc1ccc(-c2cc(C)no2)cc1S(=O)(=O)NCC(C)c1ccccc1 (stereo unspecified) | ? | -3% | ? | -20% | -6 | 1
COc1ccc2nc(NC(=O)C3CCN(C(=O)c4ccc(F)cc4)CC3)sc2c1 | 9.3µM* | ? | ? | 8% | 9 | 24
COc1ccc(NC(=O)NCCc2cccc(Cl)c2)cc1OC | -4% | -2% | ? | -1% | 34* | 39
COc1cc(SC)ccc1C(=O)N(CC(=O)Nc1ccccc1Br)Cc1ccco1 | ? | -16% | ? | . | . | .
CC(C)CC(=O)N1CCC(N(CCc2ccccc2)Cc2ccccc2)CC1 | -19% | -1% | ? | 1% | 1 | -4
Cc1c(C(=O)N2CCOCC2)sc2nc(-c3ccccc3)cn12 | . | -3% | . | -12% | 21* | 43*
COc1ccccc1-n1c(CNc2ccc(F)cc2)nnc1SCC(=O)Nc1cc(C)on1 | -30% | -13% | 13µM* | 7% | -2 | 13
CC1SC(c2ccccc2Cl)NC1=O (stereo unspecified) | 12µM* | -6% | . | 5% | -1 | -17
CSc1nsc(SCC(=O)Nc2ccccc2F)n1 | 42% | -1% | 27% | -1% | 31* | 58*
COC(CNC(=O)c1ccc(CS(=O)(=O)c2ccc(C)cc2)o1)OC | 2.6µM* | -2% | 9%[0.00184 µM] | 2% | -3 | -5
CCc1nc(SCC(=O)Nc2ccc(OC)cc2[N+](=O)[O-])n[nH]1 | 57% | -1% | 111% | 6% | -3 | -6
Cc1cc(Br)ccc1NC(=O)CN(C)C(=O)C1CSC2(C)CCC(=O)N12 (stereo unspecified) | -1% | . | -14% | . | . | .
N/C(=N\OC(=O)C1CCCCC1)c1ccccn1 | 196% | 11% | 112% | 0% | 31* | 86*
COc1ccc(Cl)cc1NC(=O)CN(C)S(=O)(=O)c1cccs1 | -23% | -1% | 3% | -5% | 17 | 19
CC(=O)OC(C(=O)NCCN1CCOCC1)c1c(F)cccc1F (stereo unspecified) | 7% | -1% | 7% | 8% | 1 | -3
CCc1ccccc1NC(=S)NC1CC2CCC(C1)N2Cc1ccc(F)cc1 (stereo unspecified) | -8% | 0% | 7.4µM* | -1% | -2 | -27
CCn1ncc(C(=O)Nc2cc(C)on2)c1C | 213% | -1% | 95% | -2% | 47* | 38
CCOc1ccc(NC(=O)CN(C)C(=O)CC2CCCC2)cc1OCC | 13µM* | -1% | ? | . | . | .
CN(C)CCCNC(=O)c1cc(Br)ccc1O | 0% | -1% | -4% | 2% | 2 | 5
CCOc1ccc2nc(SCC(=O)c3ccc(C)s3)sc2c1 | 6% | 7% | . | 3% | 1 | 2
COC(=O)CN(c1ccc(F)cc1)S(=O)(=O)c1ccc2c(c1)OCCO2 | 4% | -5% | 30% | -12% | 3 | 15
CN1CCN(c2ccccc2NC(=O)C(Cc2ccccc2)n2cccc2)CC1 (stereo unspecified) | ? | 27% | 10µM* | -1% | -3 | 3
COC(=O)c1ccc(CNC(=O)CCc2c[nH]c3ccccc23)cc1 | 11% | 1% | 7% | -3% | -3 | 4
SMILES | Pf growth 96h | SARS PLpro yeast | Pf growth 48h | NS1 function inh | CHX counter | Shiga toxin inh
COc1ccccc1NCc1nnc(-c2ccccc2)o1 | -92% | 6% | 0% | -16% | 20* | 14
O=C(CSc1nccc2ccccc12)N1CCN(c2ccccn2)CC1 | -11% | -1% | . | -75% | 1 | 22
CCOC(=O)C(=O)CC(=O)c1ccc2c(c1)OCCO2 | ? | 0% | 17% | -2% | 30* | 51
CCN1CCN(C(=O)C(NS(=O)(=O)c2ccc3nc(C)sc3c2)C(C)C)CC1 (stereo unspecified) | 9.3µM* | -2% | . | 3% | -3 | -6
Cc1ccc(Cc2cnc(NC(=O)c3cccs3)s2)cc1 | -58% | ? | 107% | -49% | 46* | 192*
CC(=O)c1cc(C(C)=O)c(C)[n+](C)c1C | 24% | 1% | 10µM* | 1% | 1 | 6
Nc1nc(N2CCN(C(=O)c3ccco3)CC2)nc2ccc(Br)cc12 | 34% | 0% | 35% | . | 25* | 50*
CN(C)/C=N/S(=O)(=O)c1cccn1-c1ncc(C(F)(F)F)cc1Cl | 10% | 1% | -20% | 6% | -1 | 0
CCCCCCOc1ccc(CN2CCN(C)CC2)cc1 | -4% | -4% | 75% | 3% | 41* | 134*
O=c1oc2ccccc2cc1NCc1ccccc1O | ? | -41% | 90% | -85% | 55* | 123*
Cc1cc(C)c(C#N)c(SCCS(=O)(=O)c2ccc(C(C)(C)C)cc2)n1 | . | -1% | 7.4µM* | 2% | -2 | -8
CC1=C/C(=N\OS(=O)(=O)c2ccccc2)C(C(C)C)=CC1=O | 11% | -92% | ? | -61% | 21* | 37
O=C(Nc1cccc(F)c1)c1ccc2c(c1)OCCO2 | 266% | 0% | 246% | -102% | 43* | 87*
COc1ccc(-c2csc(NC(=O)CSc3n[nH]c(N)n3)n2)cc1 | 13% | -3% | 8% | . | 12 | 31
O=C(Nc1cccc(Cl)c1)c1cccc(N2C(=O)C3CC=CCC3C2=O)c1 (stereo unspecified) | 7% | 1% | ? | -4% | 6 | 9
C[C@@H]1[C@@H](Sc2ccccc2)CC(=O)O[C@@H]1c1ccc(-c2ccccc2)cc1 | . | . | . | . | 63* | 82*
Cc1cccc(CSCc2nnc(N)s2)c1 | 34% | 4% | 8% | -6% | 19* | 39*
CN1CCN(Cc2ccc(-c3ccc(Cl)cc3)o2)CC1 | . | -6% | -2% | 0% | 26* | 67
COc1ccc(-c2nnc(SCC(=O)NC(=O)NCc3ccccc3)o2)cc1 | -26% | 3% | . | -1% | -3 | -5
Cc1ccc(-n2nnc3c(SCC(=O)NCc4ccco4)ncnc32)cc1 | -15% | -10% | 13% | 5% | 5 | 17
